Sampled rows, rich in hits. Any-hit rate of the full collection: about 1.1%.
ALOX12 inh: Primary qHTS assay for inhibitors of human arachidonate 12S-lipoxygenase (ALOX12): Round 2. purified 12hLO, xylenol orange hydroperoxide absorbance. Potency, µM (titrated, usually from 108 µM), without a hit: at the highest dose activity change, negative = inhibition, hits mostly inhibitors. actives 1.1% (n = 580,000). AID 1671190, 2021; also: % is scaled to controls: 0 for no effect and ±100 for the full control effect
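Hydroperoxide product was detected by ferrous iron/xylenol orange as the 573 to 405 nm absorbance ratio. Arachidonic acid at 40 uM (final) was turned over for 30 min at room temperature by 150 nM human 12hLO, pH 7.0 Hepes buffer, after 15 min compound preincubation.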
Glioma ERSR ind: qHTS for Inducers of the Endoplasmic Reticulum Stress Response (ERSR) in Human Glioma: qHTS; U87-MG GRP78 promoter luciferase reporter, 16 h; Potency, µM, inactives show at the highest dose activation, actives largely listed as activators; actives 0.02% (n = 420,000); AID 602332, 2012; also: series mostly up to about 76 µM; % of control where 0% means no effect; nearly all actives have a fitted effect of over 35% in size
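ERSR induction read as luciferase luminescence (Bright-Glo, 10 min at room temperature) in stably transfected human U87-MG glioma cells exposed to compounds for 16 h, using GRP78 as sensor.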
Chronic BCR inh: qHTS Assay to Find Inhibitors of Chronic Active B-Cell Receptor Signaling. Potency, µM (highest dose often 46.1 µM), for inactives: at the top dose activity change, negative = inhibition, hits mostly inhibitors. ABC-DLBCL IkBa-CBG/CBR reporter, luminescence ratio, 4 h. actives 0.05% (n = 340,000); active = well fitted inhibition curve with a large enough effect in the signal ratio, with a control signal flat, not every such curve was filed as active; inconclusive = small, poorly fitted or top-dose-only effect, or effect the other way, or a change in a side signal; the % refers to the signal ratio;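 also: plate controls were basal doxycycline-induced cells for no effect and cells given 10 µM MG132 for full effect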
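Concentration-response series (up to 46 uM) were applied to TMD8 dual-reporter cells for 4 h at 37C with doxycycline. Green/red ratio, after filter-overlap correction, defined %Activity; red signal alone was normalised to basal cells and zero luminescence.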
Apoferritin bind: qHTS Assay for Identification of Novel General Anesthetics | Ferritin light chain (Equus caballus), P02791 | AID 485281, 2010 | apoferritin/1-aminoanthracene competitive binding, fluorescence | actives 0.074% (n = 350,000) | Potency, µM (highest dose often 77.5 µM), inactives show at the top dose activity change, negative = displacement, most hits filed as inhibitors; also: % is scaled to controls: 0 for no effect and ±100 for the full control effect; nearly all actives have a fitted effect of over 20% in size
Target sequence (P02791 2-175 limits assumed): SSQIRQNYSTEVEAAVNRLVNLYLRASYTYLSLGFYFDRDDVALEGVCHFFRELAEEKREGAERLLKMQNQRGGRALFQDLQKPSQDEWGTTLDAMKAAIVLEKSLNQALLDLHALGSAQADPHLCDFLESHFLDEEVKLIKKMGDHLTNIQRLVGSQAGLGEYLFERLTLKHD
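Horse-spleen apoferritin (10 uM) in 50% saturated 1-aminoanthracene in PBS was incubated 10 min at room temperature with compound. Fluorescence (ex 380, em 535 nm) was normalized to free and bound 1-AMA, with concentration-response fitted by a four-parameter Hill equation.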
An asterisk follows results filed as active; ? = inconclusive; · = not tested or not shown; [ ] = dose if it differs, or a comment. Unless noted, calls follow the shape of the dose curve; as a rule, active = well fitted curve in the direction sought with a large enough effect; inconclusive = small, poorly fitted or top-dose-only effect, or another doubt; inactive = no such curve, though single readings can be large; an effect the other way counts as inactive or inconclusive. Potency is read from the fitted curve at half-maximal effect.

SMILES	ALOX12 inh	Glioma ERSR ind	Chronic BCR inh	Apoferritin bind
Cc1cc(OC(=O)c2c(C)cc(OC(=O)c3c(C)cc(O)cc3O)cc2O)cc(O)c1C(=O)O	35µM*	-3%	·	·
Cc1cccc(NC(=O)CN(C)C(=O)C2CCN(c3ccc(C#N)cn3)CC2)c1C	-20%	·	·	·
Cc1ccc(NCc2ccc(O)c3ncccc23)cc1	4µM*	-1%	?	-14%
O=C(O)CC(CCc1ccccc1)OC1OC(CO)C(O)C(O)C1O (configuration not stated)	45µM*	-1%	?	-11%
CCNC(=S)NNC(=O)C1CCCC1	14%	·	·	·
CC(C)NC(=O)C1CCC(Cn2cnnn2)CC1 (configuration not stated)	50%	·	·	·
COc1ccc(C(=O)c2c(C)oc3cc(C#N)c(C#N)cc23)cc1	-22%	·	·	·
O=[N+]([O-])c1c(Nc2cccc(Cl)c2Cl)cc(Cl)c2nonc12	16µM*	·	·	·
COc1cccc(-c2cc(C3CCN(S(=O)(=O)c4ccc(C#N)cc4)CC3)[nH]n2)c1	16%	·	·	·
Cn1c(N)c(-c2csc(Nc3ccccc3)n2)c(=O)n(C)c1=O	45µM*	·	·	·
Cc1ccc2oc(C(Cl)(Cl)Cl)cc(=O)c2c1	1%[57.4 µM]	-2%	22µM*	-21%
Cc1ccc(-c2nc(C#N)c(NCC(c3cccs3)N(C)C)o2)cc1 (configuration not stated)	-34%	·	·	·
COc1ccc2oc(=O)c(-c3cn4cccc(C)c4n3)cc2c1	-10%	·	·	·
CCOC(=O)Cc1csc(NC(=O)NC2(C(F)(F)F)Oc3cc(Cl)c(Cl)cc3O2)n1	0.63µM*	0%	-1%	?
O=C(C=Cc1cccc(O)c1)c1ccccc1O	?	-5%	·	·
COC(=O)c1ccc2nc(-c3ccc(F)cc3)c(Cc3ccsc3)n2c1	7.1µM*	4%	·	·
Cc1cc(C)c(Nc2n[nH]c(=S)s2)cc1C	28µM*	-2%	·	·
Cc1nn(-c2ccc(Cl)cc2Cl)c(=O)c2ccccc12	-15%	-1%	?	-2%
CC(C)N(C(=O)CO/N=C/c1cccc([N+](=O)[O-])c1)C(C)C	-11%	-1%	6%	45µM*
O=C1CC(c2ccco2)CC2=C1C1c3ccccc3C(=O)N1c1ccccc1N2 (configuration not stated)	-13%	28µM*	?	-5%
O=S(=O)(Nc1nc(-c2ccco2)c(-c2ccco2)s1)c1ccc(F)cc1F	7.9µM*	-2%	·	·
S=C(NCc1ccco1)Nc1cccc(Cl)c1	?	2%	7%	-7%
Cc1ccc(C(=O)C2OC(=O)C(C)(C)C(=O)C2(C)C)cc1 (configuration not stated)	?	-4%	3%	6.3µM*
COc1ccc(NC(=O)CSc2nc3c(=O)[nH]cnc3n2-c2ccc(C)cc2)cc1OC	23%	·	·	·
COc1cccc(C(C)(O)c2nc(-c3cccs3)cs2)c1 (configuration not stated)	4.5µM*	-4%	·	·
SMILES	ALOX12 inh	Glioma ERSR ind	Chronic BCR inh	Apoferritin bind
COc1ccc2[nH]cc(C(C(=O)O)N3CCN(Cc4cccc(Cl)c4)CC3)c2c1 (configuration not stated)	-6%	·	·	·
O=c1c2ccccc2sn1-c1cccc(Cl)c1	?	-5%	·	·
ON=C1c2ccccc2-c2ccc(Br)cc21	-7%	2%	·	·
Cc1ccc2c(=O)cc(C(=O)N(Cc3ccccc3)Cc3ccco3)oc2c1C	35µM*	·	·	·
O=C(O)c1ccccc1NS(=O)(=O)c1ccc(N/N=C/c2c(-c3ccccc3)[nH]c3ccccc23)c([N+](=O)[O-])c1	13µM*	·	·	·
CCOc1cc(/C=C/C(=O)c2ccc(C)cc2)cc(Br)c1O	40µM*	·	·	·
COc1ccc(Cl)cc1NC(=S)NCCC(c1ccccc1)c1ccccc1	32µM*	-6%	?	14%
Nc1nc(=S)c2[nH]c(=S)[nH]c2[nH]1	7.9µM*	-4%	·	·
CCOc1cc(CNc2ccc(O)cc2)cc(Cl)c1OCc1ccccc1	116%	13µM*	·	?
CN(C)C(=O)c1ccc(-c2nccc(Nc3ccc(F)cc3)n2)cc1	?	-3%	·	·
CN1C(=O)c2ccccc2NC1c1cc2ccccc2[nH]c1=O (configuration not stated)	7.1µM*	·	·	·
O=C1C=CC(=O)N1c1ccc(Sc2ccc([N+](=O)[O-])cc2)cc1	·	·	3%	-12%
